Assay outcomes from PubChem.
Shown are actives, neighbours in structure and some others; about 2% of the full set was active somewhere.
Insulin prom up = insulin promoter activators in MIN6 cells, imaging, high-content screening, mouse beta cells. actives 0.3% (n = 190,000). MIN6 insulin promoter-GFP reporter; stronger effect = higher value. z-score at 5 µM;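 active = z-score above 3 at 5 µM with at least 500 cells counted in the well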
eIF4E-4G inh = eIF4E–eIF4G protein interaction inhibitors, primary screen, biochemical, uHTS, TR-FRET, eIF4GI fragment; Eukaryotic translation initiation factor 4E (Mus musculus) + Eukaryotic translation …; TR-FRET eIF4E-eIF4GI(517-606) binding, 2 h; inhibition, % at 21.7 µM; actives 0.37% (n = 220,000); AID 782, 2007;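 active = inhibition above about 30%, limit read from the data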;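 also: 0% = full FRET control wells and 100% = background wells lacking eIF4GI fragment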
Autophagy mod = autophagy modulators in MEF cells, primary screen, imaging, high-content, MEF GFP-LC3 | actives 0.98% (n = 190,000) | calls only at 10 µM (by protocol) | AID 463193, 2010 | MEF GFP-LC3 puncta imaging; test concentration mostly 10 µM;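 active = percentage of spot-positive cells more than 3 SD above its plate mean, without a fluorescence outlier flag or 80% toxicity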;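 also: spot-positive cell cutoff set from DMSO-treated cells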
PERK inhibitor = block of dimerizer-induced PERK translation repression, primary screen, PERK inhibitor project, CHO PERK-DD cells, SEAP luminescence, HTS; inhibition, % at 5.6 µM; AID 1416, 2008; CHO PERK-DD fusion, SEAP luminescence translation reporter; actives 0.17% (n = 220,000); Eukaryotic translation initiation factor 2-alpha kinase 3 (Homo sapiens), Q9NZJ5;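 active = inhibition above the mean inhibition of all tested compounds plus 3 SD, set separately per screening campaign, cut at about 2.9% in these data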;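 also: PERK kinase domain activated by AP20187 dimerizer at 100 nM; 0% = DMSO with dimerizer and 100% = rapamycin at 8.4 µM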
INS promoter inh = inhibitors of insulin promoter-driven GFP, primary screen, imaging, TRM-6 cells (human fetal islet line), eGFP reporter, cell count; reporter expression induced with tamoxifen; inhibition, % at 2 µM; actives 0.9% (n = 130,000); AID 1273, 2008;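 active = inhibition above the mean plus 3 SD, with well images judged a real hit on visual review, cut at about 60% in these data, passing the limit was not always enough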
The depositor's hits bear a star; i = inactive; ? = inconclusive; . = no result given; + = active, no number; [ ] = remark or other dose.

SMILES | Insulin prom up | eIF4E-4G inh | Autophagy mod | PERK inhibitor | INS promoter inh
O=C(CC1SC(=NCc2ccccc2)NC1=O)Nc1ccccc1 (centres undefined) | 0.47 | 5 | i | 0 | -108
COc1cc(/C=N/NC(=O)C2c3ccccc3Oc3ccccc32)ccc1O | . | 41* | i | 1 | 14
CCCCSc1nnc(-c2ccccc2NC(C)=O)c(=O)[nH]1 | 0.81 | 4 | i | 2 | .
CNC(=S)N/N=C1\C(=O)c2cccc3cccc1c23 | 1.1 | -2 | + | -1 | 13
O=C(Nc1ccccc1[N+](=O)[O-])c1cccnc1Cl | 0.38 | -5 | i | 0 | 3
Cc1[nH][nH]c(=O)c1C(c1ccc(-c2ccc(Cl)c(C(=O)O)c2)o1)c1c(C)[nH][nH]c1=O | 0.27 | -3 | + | 0 | .
COc1ccc(-c2nc(SC)n(S(=O)(=O)c3ccccc3)n2)cc1 | 0.25 | 1 | i | 0 | 90*
NC(=O)CC(NC(=O)Cc1ccc(Br)cc1)c1ccc(NCc2ccc(F)c(F)c2)c([N+](=O)[O-])c1 (centres undefined) | -0.81 | -6 | . | . | .
C/C(=N\NC(=O)C1COc2ccccc2O1)c1ccc(Cl)s1 (centres undefined) | -0.18 | 0 | i | 1 | .
CCc1cc(=O)oc2cc3occ(-c4ccc(OC)c(F)c4)c3cc12 | -1 | 19 | + | 1 | -104
O=[N+]([O-])c1ccc(N/N=C/c2sc(N3CCOCC3)nc2-c2ccccc2)c(S(=O)(=O)Nc2ccc(Cl)cc2)c1 | ? | 1 | + | 1 | -488
Cc1nc(N)c(CC(Br)CBr)c(Cl)n1 (centres undefined) | -0.11 | -1 | . | 1 | .
O=C1c2cccc3c(N4CCCCC4)ccc(c23)C(=O)N1CCO | 0.45 | -10 | + | 0 | -46
CCOC(=O)CCSc1nc(C(C)(C)C)cc(C(F)(F)F)c1C#N | . | 0 | i | 1 | 33
S=c1[nH]nc(-c2cc(-c3ccccc3)n[nH]2)n1/N=C/C(Br)=C/c1ccccc1 | -0.44 | 0 | . | 0 | .
N#Cc1c(C(F)(F)F)cc(-c2ccccc2)nc1SCc1nc(N)nc(N2CCOCC2)n1 | . | -20 | + | 0 | -251
Cc1ccc(Cn2nnnc2CN2CCC(O)(c3cccnc3)CC2)cc1 | 0.63 | 5 | i | 1 | 79*
COc1ccc(CN2CCC(C(=O)NCCc3ccc(OC)c(OC)c3)CC2)c(OC)c1 | 2.9 | 3 | i | -1 | -74
COc1ccc(Cl)cc1C(=O)NCC(c1ccco1)N1CCCC1 (centres undefined) | -0.29 | 2 | + | -1 | -244
COc1ccc(/C=N/Nc2nccnc2Cl)c(OC)c1 | 0.49 | 1 | i | 1 | .
CCOc1ccc(NC(=O)CSc2nc(C)c3c(c2C#N)CCCC3)cc1 | -0.21 | 2 | i | 1 | -38
Cc1ccc(CNC(=O)Cn2nnc3ccccc3c2=O)cc1 | -0.4 | -2 | i | 0 | 8
CCOc1ccc(OCCn2ccnc2)cc1 | 1.1 | 11 | i | 0 | -49
CCCN1C(=O)/C(=C/C=C2\N(CC)c3ccccc3C2(C)C)SC1=S | . | 0 | + | 0 | -18
CCc1ccc(S(=O)(=O)c2nnn3c2nc(NCCNC(C)=O)c2ccccc23)cc1 | 1.7 | -3 | i | 0 | 83*
SMILES | Insulin prom up | eIF4E-4G inh | Autophagy mod | PERK inhibitor | INS promoter inh
CC(=O)c1ccccc1NS(C)(=O)=O | 0.65 | 1 | i | 1 | .
Cc1nc2cc(NC(=O)N(C)c3ccc4ccccc4c3)ccc2o1 | -0.11 | 6 | i | 0 | 71*
CCCC1=Nc2cc(C(=O)NCCCOCC)ccc2Sc2ccccc21 | -1.1 | 2 | i | 0 | -16
CC(=O)c1ccc2c(c1)C1C=CCC1C(c1ccncc1)N2 (centres undefined) | -1.1 | -9 | i | 0 | -29
COC(=O)Cn1c2ccc(F)cc2c2nc(C)sc21 | 0.18 | -4 | i | 2 | .
CCn1c2ccccc2c2cc(CN3CCN(S(C)(=O)=O)CC3)ccc21 | -0.16 | 2 | i | -1 | 13
Cc1ccc(NC(=O)N(Cc2nc3ccccc3c(=O)[nH]2)Cc2cccs2)cc1 | -0.45 | -6 | i | -1 | -6
COc1ccc(Cl)cc1NC(=O)c1c(-c2ccccc2)noc1C | 18* | -3 | i | 1 | -473
CC(C)CC(C(=O)NC1CCCC1)N(Cc1ccc2c(c1)OCO2)C(=O)c1snc(C(N)=O)c1N (centres undefined) | -0.59 | 1 | i | 0 | .
CC1CCN(S(=O)(=O)c2ccc3c(c2)c(=O)c(C(=O)N2CCCCC2)cn3C)CC1 | 4.9* | 2 | i | 0 | 39
Nc1c(C(=O)OCC(=O)NCc2ccccc2)[nH]c(=O)[nH]c1=O | 0.73 | -13 | . | 2 | .
Cc1ccc(/C=C2/NC(=O)N(Cc3ccccc3F)C2=O)s1 | 1.8 | 1 | + | 0 | -183
CN(C)c1ccc(/C=C/c2ccc3ccccc3[n+]2C)cc1 | ? | -3 | + | -1 | .
Cc1ccc(C)c(NC(=O)c2ccc[n+](Cc3ccc([N+](=O)[O-])cc3)c2)c1 | . | -5 | i | 0 | -233
C/C(=N\Nc1ccc([N+](=O)[O-])cc1)c1ccc(N)cc1 | 1.7 | -6 | i | 1 | 6
CC(=O)C1=C(c2ccccc2)OC(N)=C(C#N)C1c1ccc(O)cc1 (centres undefined) | -0.02 | 51*[fluorescence artefact?] | i | 1 | 9
COc1ccc(-c2csc(NC(=O)CSc3nc(C)cs3)n2)cc1 | . | 1 | i | 3.6* | 58
C(=C\c1nc(-c2cccnc2)no1)/c1ccccc1 | -1.6 | 0 | i | 1 | 70*
CCCCC1=CC2=CC(=O)C(C)(OC(=O)CC)C(=O)C2=CN1CCN1CCOCC1 (centres undefined) | 0.54 | 1 | . | . | .
O=c1[nH][nH]c(=S)n1C1CCCCC1 | 0.81 | 44* | . | 1 | .
Cc1cc(NC(=O)c2ccccc2-c2ccccc2C(=O)O)no1 | -0.02 | -5 | i | 0 | 64*
COc1cccc(C(=O)Nc2cccc(C(=O)N3CCOCC3)c2)c1 | 0.14 | 0 | i | 0 | 66
O=C(/C=C/c1ccco1)c1ccccc1O | . | 82* | i | 0 | -24
CCc1c(C)sc(NC(=O)Cn2nc(C(F)(F)F)c3c2CCCC3)c1C#N | 0.26 | 3 | i | 0 | 42
O=C(N/N=C/c1c(Nc2cccc(C(F)(F)F)c2)nc2ccccn2c1=O)c1ccccc1 | . | -7 | + | 1 | 7
COCCn1c(-c2ccc(Cl)cc2Cl)nc2c(c(=O)c3ccccc3n2C)c1=O | -0.36 | 3 | + | -1 | -44
OCCC1CN(C2CCN(c3ccccc3)CC2)CCN1Cc1ccc(F)c(F)c1 (centres undefined) | . | 0 | i | 0 | .
